Assay outcomes (PubChem)
Vc quorum ag: induces V. cholerae light production without autoinducers; V. cholerae BH1578 lux reporter, luminescence, 6 h; 0.16% of 350,000 active; AID 588436; activation, % at 18.7 µM; in the data active = activation mostly above about 9.7%, no sharp cut-off
GDH-TPI counter-1: counter-screen for M. tuberculosis FBA inhibitors: GDH-TPI coupled enzymes; GDH-TPI coupled enzyme counterscreen, NADH absorbance; inhibition, % at 4.8 µM; 1.2% of 360,000 active; AID 588335;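 note: 0% = DMSO wells and 100% = wells lacking the enzyme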
Mtb FBA inh: Mtb fructose-bisphosphate aldolase inhibition; 2.3% of 360,000 active; purified M. tuberculosis FBA, fluorescence read-out; P9WQA3; inhibition, % at 1 µM; in the data active = inhibition above about 27%;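 note: 0% = vehicle and 100% = reference inhibitor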
Target sequence (P9WQA3 whole entry, looked up): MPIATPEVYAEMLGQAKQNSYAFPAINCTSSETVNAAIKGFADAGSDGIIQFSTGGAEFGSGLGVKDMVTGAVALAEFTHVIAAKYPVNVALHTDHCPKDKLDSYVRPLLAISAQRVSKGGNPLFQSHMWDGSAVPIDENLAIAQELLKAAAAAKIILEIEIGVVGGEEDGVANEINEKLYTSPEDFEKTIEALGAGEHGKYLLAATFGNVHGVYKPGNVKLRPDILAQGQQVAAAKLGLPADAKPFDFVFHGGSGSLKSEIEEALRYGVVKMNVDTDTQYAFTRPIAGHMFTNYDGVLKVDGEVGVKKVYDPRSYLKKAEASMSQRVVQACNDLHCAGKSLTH
CCHFV vOTU inh: blocks the CCHF virus ovarian tumor domain protease; AID 651958; 0.55% of 370,000 active; inhibition, % at 11.5 µM; CCHFV vOTU protease, Pep-AMC fluorescence; note: 0% = vehicle wells with enzyme and 100% = no enzyme wells
Mtb FBA inh conf: confirmation of M. tuberculosis fructose-bisphosphate aldolase inhibitors; inhibition, % at 1 µM; shares compounds with Mtb FBA inh; 78% of 5,600 active; purified M. tuberculosis FBA, fluorescence read-out; AID 651616; in the data active = inhibition above about 27%;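 note: 0% = vehicle wells and 100% = reference inhibitor wells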
GDH-TPI counter-2: GDH-TPI inhibition counter-screen for FBA inhibitors; shares compounds with Mtb FBA inh; GDH-TPI coupled enzyme counterscreen, fluorescence; inhibition, % at 1 µM; 81% of 5,600 active; in the data active = inhibition above about 10%
* hit, by the source's call. Hits are enriched below; roughly 3.9% of the tested compounds scored in any of these assays. Cut-off read from the data, not from the text of the source, unless noted: active = inhibition above about 30%; inactive = the rest.

NCCCCc1ccc2ccc3cccc4ccc1c2c34 was read as Vc quorum ag 1.8, GDH-TPI counter-1 11.5, Mtb FBA inh 2.0 and CCHFV vOTU inh -4.3.
`CCCCc1cc(=O)oc2cc(OCC(=O)Nc3ccccn3)ccc12` gave Vc quorum ag -0.2, GDH-TPI counter-1 -5.2, Mtb FBA inh 45.7*, CCHFV vOTU inh 7.9, Mtb FBA inh conf 67.9* and GDH-TPI counter-2 57.9*.
For COC(=O)c1sccc1NC(=O)Cc1ccc(OC)cc1 the results were Vc quorum ag -2.6, GDH-TPI counter-1 9.2, Mtb FBA inh -0.8 and CCHFV vOTU inh 2.0.
`O=c1[nH]c2cc3c(cc2cc1CN(CCCO)Cc1nnnn1Cc1ccc(F)cc1)OCO3` gave Vc quorum ag -2.2, GDH-TPI counter-1 24.4, Mtb FBA inh 35.9*, CCHFV vOTU inh -9.9, Mtb FBA inh conf 35.4* and GDH-TPI counter-2 29.8*.
For Cc1cccc2c1-c1sc(C(=O)Nc3ccccc3N3CCN(C)CC3)cc1CO2 the results were Vc quorum ag -0.4, GDH-TPI counter-1 14.8, Mtb FBA inh 8.1 and CCHFV vOTU inh -6.3.
Cc1cccn2c(=O)c3cc(C(=O)NC4CCCC4)c(=N)n(Cc4ccc(F)cc4)c3nc12 was read as Vc quorum ag -0.4, GDH-TPI counter-1 0.0, Mtb FBA inh 59.7*, CCHFV vOTU inh -43.1, Mtb FBA inh conf 6.2 and GDH-TPI counter-2 0.8.
O=C(Nc1ccc(Cl)cn1)c1cc(S(=O)(=O)N2CCCCC2)ccc1Cl was read as Vc quorum ag inactive, GDH-TPI counter-1 -2.7, Mtb FBA inh 77.2*, CCHFV vOTU inh 11.2, Mtb FBA inh conf -5.8 and GDH-TPI counter-2 -6.1.
Cc1cc(/C=N/NC(=O)c2ccncc2)c(C)n1-c1ccccc1 was read as Vc quorum ag inactive, GDH-TPI counter-1 18.6, Mtb FBA inh 0.0 and CCHFV vOTU inh -5.5.
Screening FC(F)(F)c1cc(-c2cccs2)nc(-n2cc(Cl)cn2)n1 returned Vc quorum ag inactive, GDH-TPI counter-1 19.7, Mtb FBA inh 30.2*, CCHFV vOTU inh 5.2, Mtb FBA inh conf 40.8* and GDH-TPI counter-2 35.2*.
Cc1ccccc1-c1cc2nc(C)c(C)c(=O)n2[nH]1 was read as Vc quorum ag 3.0, GDH-TPI counter-1 -6.5, Mtb FBA inh 15.8 and CCHFV vOTU inh 7.3.
`CCCCCCCCN1C(=O)[C@@H](CC(=O)NCCC(C)C)C[C@@]2(C(=O)OC)C1=C[C@H](C(C)(C)C)O[C@@H]2C` gave CCHFV vOTU inh 5.9.
`O=C(CCN1C(=O)/C(=C\c2ccc(F)cc2)SC1=S)Nc1ccc(O)cc1` gave Vc quorum ag inactive, GDH-TPI counter-1 6.8, Mtb FBA inh -0.8 and CCHFV vOTU inh 1.6.
CCCc1nnc(NS(=O)(=O)c2ccc(OC)cc2)s1 was read as Vc quorum ag -0.5, GDH-TPI counter-1 1.3, Mtb FBA inh 2.9 and CCHFV vOTU inh 1.8.
`Cc1sc2nc(-c3ccccn3)[nH]c(=O)c2c1-c1ccccc1` gave Vc quorum ag -0.6, GDH-TPI counter-1 7.3, Mtb FBA inh 31.4*, CCHFV vOTU inh -7.7, Mtb FBA inh conf 46.4* and GDH-TPI counter-2 37.4*.
For CC1(C)CC(=O)C(C=NCC2CCN(C(=O)Cc3ccccc3)CC2)=C(O)C1 the results were Vc quorum ag -0.1, GDH-TPI counter-1 3.7, Mtb FBA inh -3.9 and CCHFV vOTU inh 8.8.
Screening Cc1ccc(S(=O)(=O)NCCc2cn3nc(C)c(C)nc3n2)cc1C returned Vc quorum ag -2.5, GDH-TPI counter-1 15.7, Mtb FBA inh 64.2*, CCHFV vOTU inh -86.2, Mtb FBA inh conf 159.2* and GDH-TPI counter-2 159.0*.
CCOC(=O)C1CCN(C(=O)c2cc3c(=O)n4cccc(C)c4nc3s2)CC1 was read as Vc quorum ag -3.3, GDH-TPI counter-1 12.0, Mtb FBA inh 99.6*, CCHFV vOTU inh -18.3, Mtb FBA inh conf active and GDH-TPI counter-2 165.9*.
`O=C(CN1CCOCC1)Nc1c2c(nc3ccccc13)N(Cc1ccccc1)CC2` gave Vc quorum ag -6.2, GDH-TPI counter-1 7.9, Mtb FBA inh 44.0*, CCHFV vOTU inh -40.2, Mtb FBA inh conf 60.2* and GDH-TPI counter-2 50.9*.
`COc1ccc(N(CC(=O)NCc2ccco2)S(=O)(=O)c2ccc(C)cc2)cc1` gave Vc quorum ag -0.5, GDH-TPI counter-1 4.4 and Mtb FBA inh 3.9.
Screening COc1ccc(CC(=O)Nc2ccc(N(C)C)c3ccccc23)cc1 returned Vc quorum ag inactive, GDH-TPI counter-1 2.6, Mtb FBA inh 33.6*, CCHFV vOTU inh -10.3, Mtb FBA inh conf active and GDH-TPI counter-2 128.2*.
O=C(Nc1cccc(C(F)(F)F)c1)c1sc(Cl)nc1C(F)(F)F was read as Vc quorum ag -0.3, GDH-TPI counter-1 -5.1, Mtb FBA inh 2.1 and CCHFV vOTU inh 8.0.
For O=S(=O)(c1ccc(NC(=S)Nc2ccccc2)cc1)N1CCOCC1 the results were Vc quorum ag -0.3, GDH-TPI counter-1 15.3, Mtb FBA inh 3.9 and CCHFV vOTU inh 0.2.
COc1ccc2c(c1)c(=O)oc1c(C)c(OC(C)C(=O)NCC3CCC(C(=O)O)CC3)ccc12 (stereo not given) was read as Vc quorum ag -0.3, GDH-TPI counter-1 8.8, Mtb FBA inh 35.2*, CCHFV vOTU inh -34.6, Mtb FBA inh conf 92.2* and GDH-TPI counter-2 81.2*.
Screening CCc1ccc(C2=NN(S(C)(=O)=O)C(c3cccs3)C2)cc1 (stereo not given) returned Vc quorum ag inactive, GDH-TPI counter-1 15.8, Mtb FBA inh 1.2 and CCHFV vOTU inh -1.4.
`COc1ccc2nc3oc(C(=O)N4CCN(c5ccccc5F)CC4)cc3cc2c1` gave Vc quorum ag inactive, GDH-TPI counter-1 5.9, Mtb FBA inh 7.0 and CCHFV vOTU inh 12.1.
For O=C(/C=C/c1ccccc1Cl)Nc1cccc(S(=O)(=O)NC2=NCCCCC2)c1 the results were Vc quorum ag 0.0, GDH-TPI counter-1 0.0, Mtb FBA inh -0.6 and CCHFV vOTU inh 6.1.
For CC(C)=CCOc1c2ccoc2c(OCC=C(C)C)c2oc(=O)ccc12 the results were Vc quorum ag -0.4, GDH-TPI counter-1 14.7, Mtb FBA inh -1.3 and CCHFV vOTU inh 3.8.
`Cc1cccn2c(=O)c3cc(C(=O)NCCN4CCOCC4)c(=N)n(CCc4ccccc4)c3nc12` gave Vc quorum ag -0.6, GDH-TPI counter-1 13.2, Mtb FBA inh 102.1*, CCHFV vOTU inh -128.2, Mtb FBA inh conf 58.0* and GDH-TPI counter-2 55.5*.
For Cc1cc(Cl)ccc1NC(=O)/C=N/O the results were Vc quorum ag inactive, GDH-TPI counter-1 21.1, Mtb FBA inh -0.8 and CCHFV vOTU inh -6.5.
Clc1cccc(Oc2ncc(CN3CCOCC3)s2)c1 was read as Vc quorum ag inactive, GDH-TPI counter-1 3.9, Mtb FBA inh 2.3 and CCHFV vOTU inh 0.4.
For Cc1ccccc1OCCC(=O)Nc1ccc2c(C)cc(=O)oc2c1 the results were Vc quorum ag -0.5, GDH-TPI counter-1 11.3, Mtb FBA inh 94.9*, CCHFV vOTU inh -103.5, Mtb FBA inh conf 183.0* and GDH-TPI counter-2 153.4*.
`Cc1ccc(COC(=O)c2nn(-c3ccccc3)nc2N)cc1` gave Vc quorum ag -0.5, GDH-TPI counter-1 1.3, Mtb FBA inh 85.6*, CCHFV vOTU inh -56.1, Mtb FBA inh conf 3.1 and GDH-TPI counter-2 -4.3.
